Shown are actives, neighbours in structure and some others; about 15% of the full set was active somewhere.
HCMV antiviral – inhibitors of human cytomegalovirus; 410,000 compounds, 4.5% hits; HFF cells, HCMV-luciferase reporter, 72 h; active compounds read low; activity change, negative = inhibition, % at 57.5 µM; in the data active means activity change below about -60%; inconclusive means no clear call, values can overlap the other calls; inactive means above about -39%
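Luciferase read-out from HCMV-luciferase-infected HFFs (MOI 1 PFU/cell) 72 h post infection at 37C; compounds added after 16 h cell attachment; activity normalized between buffer-only basal and Salinomycin (10uM) inhibitor controls.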
SARS PLpro yeast – SARS-CoV PLP inhibition in yeast | S. cerevisiae expressing SARS-CoV PLpro, growth rescue | Potency, µM (highest dose often 32.9 µM), actives largely listed as activators | 330,000 compounds, 0.19% hits | AID 485353; calls by dose curve; further: nearly all actives have a fitted effect of over 55% in size
Sm TGR block – inhibitors of Schistosoma mansoni thioredoxin glutathione reductase; AID 485364; Potency, µM (titrated, usually from 114 µM), actives largely listed as inhibitors; Q962Y6; 360,000 compounds, 3% hits; purified TGR, DTNB reduction, TNB absorbance 405 nm; further: nearly all actives have a fitted effect of over 60% in size
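TGR 20 nM + NADPH 100 uM (dispensed conc.), cpd preinc 15 min RT; start with NADPH (500 uM addition) then DTNB (15 mM addition). Kinetic TNB absorbance, 405 nm filter. Four-parameter Hill fit across titration.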
Pf growth 48h – P. falciparum growth inhibition at 48 hours (one generation) | 310,000 compounds, 5.9% hits | P. falciparum luciferase growth in erythrocytes, 48 h | Potency, µM (top dose mostly 28.7 µM), hits mostly inhibitors
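Compounds are pin-transferred into medium, infected erythrocytes (2% hematocrit, 0.1% parasitemia final) are added, and plates sit one parasite generation at 37 C in 5% CO2. Detection reagent is then added and luminescence measured.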
Pf growth 96h – inhibits malaria parasite growth, 96 h. 320,000 compounds, 6.9% hits. Potency, µM (highest dose often 28.7 µM), actives largely listed as inhibitors. AID 504834. P. falciparum luciferase reporter growth, 96 h
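P. falciparum expressing integrated firefly luciferase, in erythrocytes at 2% hematocrit, 0.05% parasitemia, incubated with compounds 96 h at 37 C, 5% CO2. Growth inhibition read as loss of luminescence; two-generation exposure targets delayed-death apicoplast inhibitors.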
HCV inhibitor – HCV inhibition. Huh7.5.1 HCVcc-Cre infection, luciferase reporter, 44 h. Potency, µM (highest dose often 41.8 µM), actives largely listed as inhibitors. 340,000 compounds, 3.4% hits. AID 651820
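Cells seeded at 1,000/well and cultured 4 h, then compounds added followed by HCVcc-Cre virus (~0.5 moi). After 44 h further culture, luciferase substrate was added, plates held 15 min at room temperature, and luminescence read for 15 sec.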
Each line names hits and unclear results; the compound was inactive in the other large screens. Unless noted, the call rests on the fitted dose curve; in most records, active means well fitted curve in the direction sought with a large enough effect; inconclusive means small, poorly fitted or top-dose-only effect, or another doubt; inactive means no such curve, though single readings can be large; an effect the other way counts as inactive or inconclusive.

O=C(Nc1cccnc1)C1(F)C(F)(F)C(F)(F)C(F)(F)C(F)(F)C1(F)F	HCV inhibitor 3.2µM
O=C(O)c1nc2ccccc2nc1C(=O)O	Pf growth 96h inconclusive
COc1cc(-c2nnc(CSc3nnc(Nc4ccc(Oc5ccccc5)cc4)s3)o2)cc(OC)c1OC	HCMV antiviral inconclusive, Pf growth 48h inconclusive, Pf growth 96h inconclusive, HCV inhibitor 5.62µM
COc1ccc(C(=O)C2CCCN(Cc3cccc(C)n3)C2)c(OC)c1 (stereo unspecified)	Pf growth 48h 1.47µM, Pf growth 96h 1.04µM, HCV inhibitor inconclusive
Cc1cc(NC(=O)c2ccccc2)n(-c2nc3ccccc3[nH]2)n1	Pf growth 96h inconclusive, HCV inhibitor inconclusive
COc1ccc(Cc2c(-c3ccc(F)cc3)nc3c4ccccc4ccn23)c(C)c1	none (no result: SARS PLpro yeast, Sm TGR block, Pf growth 48h, Pf growth 96h, HCV inhibitor)
O=C(CSc1nnc(-c2ccccn2)n1Cc1ccccc1)NC1CCCC1	Pf growth 48h 8.28µM, Pf growth 96h inconclusive
CCN(CC)S(=O)(=O)c1ccc(Cl)c(NC(=O)COC(=O)c2ccc(O)cc2)c1	Pf growth 48h inconclusive, Pf growth 96h 4.65µM, HCV inhibitor inconclusive
C=CCNc1ncnc2c1cnn2-c1ccc(C)cc1C	none
Oc1c(Cl)cc(Cl)cc1CN1CCN(Cc2ccccc2)CC1	Pf growth 48h 1.17µM, Pf growth 96h 0.738µM
COc1cc(Cl)c(C)cc1NC(=O)COC(=O)c1cc[n+]([O-])cc1	none
COc1ccc(N2CCN(C(=O)CN=C3NS(=O)(=O)C(c4ccc(C)cc4)=C3C)CC2)cc1	HCMV antiviral -60.9, Pf growth 48h inconclusive
O=C(COC(=O)c1cncc(Br)c1)NC1CCCCCC1	Pf growth 48h 3.29µM
COCC(=O)Oc1c(Sc2ccc(C)cc2)c(C)nn1C(C)(C)C	none (no result: SARS PLpro yeast, Pf growth 48h, Pf growth 96h, HCV inhibitor)
CCOc1ccc2nc(NC(=O)CN3CCN(CC)CC3)sc2c1	none
CC(=O)Nc1ccc(S(=O)(=O)Nc2cccc(NC(=O)c3ccco3)c2)cc1	HCMV antiviral -71, HCV inhibitor inconclusive
COc1ccc(S(=O)(=O)N2CCC3(CC2)OCCN3S(=O)(=O)c2cccs2)cc1OC	Pf growth 48h inconclusive, Pf growth 96h 9.28µM, HCV inhibitor inconclusive
CCCOc1cccc(-c2cc(C(=O)NNC(=S)NCC)c3ccccc3n2)c1	Pf growth 48h 10.4µM (no result: Pf growth 96h)
O=C(CN1CCC(n2nnc3cc(C(F)(F)F)ccc32)CC1)Nc1ccc2c(c1)OCCO2	Pf growth 48h 11.7µM, HCV inhibitor inconclusive
Cc1cc(NC(=O)CN2CCc3ccccc3C2)nc2c1c(=O)oc1ccccc12	Sm TGR block inconclusive, Pf growth 48h 10µM, Pf growth 96h inconclusive
O=C(Nc1ccc(Oc2ccc(C(=O)O)c(C(=O)O)c2)cc1)c1cccs1	Pf growth 96h 2.08µM
CCOC(=O)C1=C(CN2CCCCC2)NC(=O)NC1c1cc(C)ccc1C (stereo unspecified)	none (no result: Pf growth 48h, HCV inhibitor)
N#Cc1c(N)n(CCOC(=O)c2cccc([N+](=O)[O-])c2)c2nc3ccccc3nc12	Pf growth 48h inconclusive, Pf growth 96h 8.28µM
Cc1cc(NC(=O)c2cccs2)n(-c2nc3ccccc3[nH]2)n1	HCMV antiviral inconclusive, Pf growth 48h inconclusive, HCV inhibitor inconclusive (no result: Sm TGR block)
CCC1=C[C@@H]2CN(C1)Cc1c([nH]c3ccccc13)[C@@](C(=O)OC)(c1cc3c(cc1OC)N(C)[C@@H]1[C@@](O)(C(=O)OC)[C@H](OC(C)=O)[C@]4(CC)C=CCN5CC[C@]31[C@@H]54)C2	Pf growth 48h 0.48µM, Pf growth 96h 0.85µM (no result: HCMV antiviral, SARS PLpro yeast, Sm TGR block, HCV inhibitor)
CCN(CC)S(=O)(=O)c1ccc(Cl)c(NC(=O)COC(=O)c2c(C)noc2C)c1	HCMV antiviral inconclusive, HCV inhibitor inconclusive
NC(c1csc(Nc2ccc(C(F)(F)F)cn2)n1)C1CCCCC1 (stereo unspecified)	HCMV antiviral -102.0 (no result: SARS PLpro yeast, Sm TGR block, Pf growth 48h, Pf growth 96h, HCV inhibitor)
Cn1cccc1C1CCCN1CC(=O)Nc1ccc(F)c(F)c1F (stereo unspecified)	none (no result: Sm TGR block, Pf growth 48h, Pf growth 96h)
COc1ccc(OC)c(NC(=O)Nc2nnc(COCCO)s2)c1	none (no result: SARS PLpro yeast, Sm TGR block, Pf growth 48h, Pf growth 96h, HCV inhibitor)
COCC(=O)Oc1c(S(=O)(=O)c2ccc(C)cc2)c(C)nn1C(C)(C)C	HCMV antiviral -70.7, Sm TGR block inconclusive
NC(c1csc(Nc2cnccn2)n1)C1CCCCC1 (stereo unspecified)	HCMV antiviral -68.4 (no result: SARS PLpro yeast, Sm TGR block, Pf growth 48h, Pf growth 96h, HCV inhibitor)
COc1ccc(-n2c(SC3CCOC3=O)nc3ccccc3c2=O)cc1Cl (stereo unspecified)	none
N#Cc1nc(Nc2cc(F)cc(F)c2)c2ncn(CC(F)F)c2n1	Pf growth 48h inconclusive, Pf growth 96h 0.294µM (no result: HCV inhibitor)
O=C(Nc1cccc(Oc2ccc(C(=O)O)c(C(=O)O)c2)c1)c1ccc(-c2ccccc2)cc1	Pf growth 48h 1.65µM
Cc1noc(C)c1COC(=O)C(c1ccccc1)c1ccccc1	HCMV antiviral inconclusive
Cc1ccc(SCC(=O)N2c3ccccc3Sc3ccccc32)cc1	Sm TGR block inconclusive, Pf growth 48h inconclusive, HCV inhibitor inconclusive
COc1ccc2[nH]c3c(c2c1)CCn1c-3nc2sc(C(=O)Nc3ccccc3)c(C)c2c1=O	none (no result: HCMV antiviral)
COc1ccccc1-c1cc(C(F)(F)F)nc(N2CCCC2)n1	none
O=C(CCC1COc2ccccc2O1)NCc1ccccc1 (stereo unspecified)	Pf growth 96h 3.7µM (no result: Pf growth 48h)
COc1ccc(-c2cc(=O)oc3cc(OCC(=O)N(C)C)ccc23)cc1	Pf growth 48h inconclusive, Pf growth 96h 10.4µM
COc1ccc(-c2cn3nc(N4CCCC(C(=O)NCc5ccc(Cl)cc5)C4)sc3n2)cc1 (stereo unspecified)	none (no result: SARS PLpro yeast, Pf growth 48h, Pf growth 96h, HCV inhibitor)
FC(F)(F)c1ccc(/C=N/n2c(C3CCCCC3)n[nH]c2=S)cc1	Pf growth 48h inconclusive, Pf growth 96h inconclusive
COc1ccccc1C(=O)Nc1ccc(Oc2nnc(-c3ccc(C)cc3)c3ccccc23)cc1	HCMV antiviral -69.6, Pf growth 96h inconclusive, HCV inhibitor inconclusive
O=C1CCC[C@H]2[C@@H](Cc3ccccc3)[C@@H](NCC3CCCCC3)CC[C@]23CCCN13	none (no result: SARS PLpro yeast, Sm TGR block, Pf growth 48h, Pf growth 96h, HCV inhibitor)
O=C(CSc1nccn1Cc1ccc(F)cc1)NC1CCCCC1	none (no result: SARS PLpro yeast, Sm TGR block, Pf growth 48h, Pf growth 96h, HCV inhibitor)
O=C(Cc1ccccc1Cl)Nc1cccc(S(=O)(=O)N2CCOCC2)c1	Pf growth 96h inconclusive
COc1ccc(Br)c(Cn2c(C)c(C(=O)NCc3cccc([N+](=O)[O-])c3)sc2=O)c1	none (no result: SARS PLpro yeast, Sm TGR block, Pf growth 48h, Pf growth 96h, HCV inhibitor)
COc1ccccc1NC1=C(N2CCCCC2)C(=O)c2ccccc2C1=O	Sm TGR block inconclusive, Pf growth 48h 0.046µM, Pf growth 96h 0.093µM, HCV inhibitor inconclusive (no result: HCMV antiviral)
Cc1ccc2nc(NC(=O)c3ccccn3)sc2c1	HCMV antiviral -98.4, Pf growth 96h inconclusive, HCV inhibitor inconclusive
COc1cc(CN(CCc2c(C)[nH]c3ccc(C)cc23)C(=S)NC(C)(C)C)cc(OC)c1OC	Pf growth 48h inconclusive, Pf growth 96h 2.6µM, HCV inhibitor inconclusive
CN1CC[C@@]2(C)c3cc(O)ccc3N(C)[C@@H]12	HCV inhibitor inconclusive (no result: SARS PLpro yeast, Sm TGR block, Pf growth 48h, Pf growth 96h)
CSCC[C@H](NC(=O)OC(C)(C)C)c1nnc(SCc2ccccc2)o1	Pf growth 48h 6.57µM
O=C(O)C1C2C=CC(O2)C1C(=O)Nc1ccc2c(c1)OCCO2 (stereo unspecified)	Sm TGR block 35.5µM (no result: HCMV antiviral, HCV inhibitor)
